# Experimental data published in PubChem BioAssay (NCATS).
# Unmarked numbers belong to inactive results. Records with an inconclusive call do not appear. Where a call stands in place of a potency, no number is given. Activity calls are given as the source filed them. Calls follow the shape of the dose curve; as a rule, active = well fitted curve in the direction sought with a large enough effect; inconclusive = small, poorly fitted or top-dose-only effect, or another doubt; inactive = no such curve, though single readings can be large; an effect the other way counts as inactive or inconclusive.
# Experiments:
# [1] = molecular target: Cytochrome P450 2D6 (Homo sapiens) (UniProt P10635); experiment: qHTS Assay for Inhibitors and Substrates of Cytochrome P450 2D6 (AID 891); also: nearly all actives have a fitted effect of over 60% in size; also: potency is read from the fitted curve at half-maximal effect;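 as to activity change, negative = inhibition: luciferin methyl ether substrate demethylated by CYP2D6 with NADPH regeneration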
# Chain of Cytochrome P450 2D6 (Homo sapiens) (P10635 whole entry, looked up): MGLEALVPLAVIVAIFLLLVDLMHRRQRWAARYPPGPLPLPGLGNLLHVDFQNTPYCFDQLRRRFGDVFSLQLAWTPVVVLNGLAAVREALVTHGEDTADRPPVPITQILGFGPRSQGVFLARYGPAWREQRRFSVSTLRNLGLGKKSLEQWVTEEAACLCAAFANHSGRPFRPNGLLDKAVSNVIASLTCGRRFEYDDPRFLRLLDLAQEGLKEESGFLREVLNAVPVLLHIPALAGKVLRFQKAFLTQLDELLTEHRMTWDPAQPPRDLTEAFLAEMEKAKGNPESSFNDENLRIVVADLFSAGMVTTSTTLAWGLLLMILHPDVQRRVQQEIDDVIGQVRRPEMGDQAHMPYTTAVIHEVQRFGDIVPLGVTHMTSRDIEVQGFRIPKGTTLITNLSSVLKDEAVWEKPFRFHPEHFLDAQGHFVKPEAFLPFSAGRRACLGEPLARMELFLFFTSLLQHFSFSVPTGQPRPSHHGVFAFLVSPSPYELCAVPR
# Procedure, shortened: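 Luminescent read-out of luciferin formed by 5 nM human CYP2D6 demethylating 30 uM Luciferin-ME EGE (Km level) over 60 min at room temperature after NADPH regeneration addition. Data normalized to full inhibition by 1.43 uM quinidine.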
# [2] = molecular target: Alpha-galactosidase (Coffea arabica) (UniProt Q42656); experiment: Counterscreen for Glucocerebrosidase Inhibitors: qHTS Assay for Coffee Bean alpha-Galactosidase at pH 5.9 (AID 998)
# Chain of Alpha-galactosidase (Coffea arabica) (Q42656 whole entry, looked up): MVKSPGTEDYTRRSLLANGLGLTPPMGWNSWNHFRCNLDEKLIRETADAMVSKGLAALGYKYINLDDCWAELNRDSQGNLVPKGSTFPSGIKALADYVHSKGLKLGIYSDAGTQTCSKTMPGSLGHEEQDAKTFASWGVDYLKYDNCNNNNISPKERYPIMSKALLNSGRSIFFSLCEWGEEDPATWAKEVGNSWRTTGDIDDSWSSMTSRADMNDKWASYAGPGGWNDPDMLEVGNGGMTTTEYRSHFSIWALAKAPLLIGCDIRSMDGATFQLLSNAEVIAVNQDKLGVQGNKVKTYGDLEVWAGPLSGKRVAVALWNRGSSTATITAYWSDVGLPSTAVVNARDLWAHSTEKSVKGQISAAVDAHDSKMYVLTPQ
# Procedure, shortened: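 Fluorogenic 4-MU substrate hydrolysis, 80 uM substrate and 2 nM coffee bean alpha-galactosidase, pH 5.9 citrate buffer, 20 min at room temperature, then NaOH/glycine stop. Titration 0.7 nM–77 uM, normalized to no-enzyme and enzyme controls, AC50 via Hill equation.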
# [3] = molecular target: Cytochrome P450 2C19 (Homo sapiens) (UniProt P33261); experiment: qHTS Assay for Inhibitors and Substrates of Cytochrome P450 2C19 (AID 899); also: nearly all actives have a fitted effect of over 60% in size; also: potency is read from the fitted curve at half-maximal effect
# Chain of Cytochrome P450 2C19 (Homo sapiens) (P33261 whole entry, looked up): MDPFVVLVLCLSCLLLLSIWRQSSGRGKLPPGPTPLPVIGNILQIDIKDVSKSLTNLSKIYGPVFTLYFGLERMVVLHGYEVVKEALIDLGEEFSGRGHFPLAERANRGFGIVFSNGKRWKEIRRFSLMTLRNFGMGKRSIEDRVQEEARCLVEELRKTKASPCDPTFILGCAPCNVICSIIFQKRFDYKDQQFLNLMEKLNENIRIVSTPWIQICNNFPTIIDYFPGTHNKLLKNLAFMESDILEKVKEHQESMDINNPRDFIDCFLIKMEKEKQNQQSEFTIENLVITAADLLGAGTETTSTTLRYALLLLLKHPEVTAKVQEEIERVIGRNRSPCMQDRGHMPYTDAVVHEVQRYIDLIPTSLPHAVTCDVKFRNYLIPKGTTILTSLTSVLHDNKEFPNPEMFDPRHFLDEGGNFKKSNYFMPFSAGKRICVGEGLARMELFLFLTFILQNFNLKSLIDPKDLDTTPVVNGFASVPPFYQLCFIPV
# Procedure, shortened: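 Reactions contain 5nM enzyme, 10uM Luciferin-H EGE (KM) and 50mM KPO4; compound preincubates 10 min at 37C, NADPH regeneration starts turnover for 60 min. Luminescence after detection reagent gives activity.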
# [4] = molecular target: Cytochrome P450 3A4 (Homo sapiens) (UniProt P08684); experiment: qHTS Assay for Activators of Cytochrome P450 3A4 (AID 885); also: nearly all actives have a fitted effect of over 65% in size; also: potency is read from the fitted curve at half-maximal effect
# Chain of Cytochrome P450 3A4 (Homo sapiens) (P08684 whole entry, looked up): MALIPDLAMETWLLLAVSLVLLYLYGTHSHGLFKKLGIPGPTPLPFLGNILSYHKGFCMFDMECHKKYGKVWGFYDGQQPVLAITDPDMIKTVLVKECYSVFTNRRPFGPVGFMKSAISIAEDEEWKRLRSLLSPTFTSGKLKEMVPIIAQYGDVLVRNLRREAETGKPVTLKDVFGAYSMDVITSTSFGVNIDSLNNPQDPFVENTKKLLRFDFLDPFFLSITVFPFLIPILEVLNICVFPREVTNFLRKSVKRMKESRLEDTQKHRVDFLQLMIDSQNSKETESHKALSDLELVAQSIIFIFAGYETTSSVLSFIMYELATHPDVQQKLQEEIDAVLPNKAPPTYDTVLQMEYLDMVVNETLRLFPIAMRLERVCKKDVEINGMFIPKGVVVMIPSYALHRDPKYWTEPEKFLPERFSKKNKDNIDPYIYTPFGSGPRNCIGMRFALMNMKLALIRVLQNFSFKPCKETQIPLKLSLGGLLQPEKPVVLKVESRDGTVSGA
# Procedure, shortened: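 Using 20nM recombinant human CYP3A4 in potassium phosphate (200mM), substrate Luciferin-PPXE at 25uM, luminescent luciferin detection followed a 60-min RT NADPH reaction; data scaled to 57 uM ketoconazole.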
# [5] = molecular target: Alpha-galactosidase (Coffea arabica) (UniProt Q42656); experiment: Counterscreen for Glucocerebrosidase Inhibitors: qHTS Assay for Coffee Bean alpha-Galactosidase at pH 4.5 (AID 957); also: series mostly up to about 77 µM
# Procedure, shortened: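 Enzyme is added first (2 nM final), then compounds titrated from 0.7 nM to 77 uM, then 80 uM 4-methylumbelliferyl alpha-D-galactopyranoside; after 20 min at room temperature a pH 10 NaOH/glycine stop precedes fluorescence reading at 365/440 nm.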
# [6] = Confirmation and Secondary Assay for Modulators of Hemoglobin Beta Chain Splicing at IVS2 654 locus (AID 910);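 also: HeLa cells stably carrying EGFP split by mutant beta-globin IVS2-654 intron; per-well total GFP intensity by laser scanning cytometry after 2-day treatment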
# Procedure, shortened: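 Readout: per-well total peak green fluorescence (488 nm ex, 500–520 nm em) from objects 5–250 µm, reflecting correct splicing of an EGFP-654 reporter. Compounds were applied for 2 days at 37 °C to overnight-plated HeLa EGFP-654 cells; controls were DMSO and 500 nM IVS2-654 PNA.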
# [7] = Confirmation and Secondary Assay for Modulators of Hemoglobin Beta Chain Splicing at IVS2 705 locus (AID 930);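 also: HeLa cells stably expressing the EGFP-705 splicing reporter; GFP fluorescence per well restored by corrected splicing of the IVS2-705 intron in EGFP; series mostly up to about 46 µM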
# Procedure, shortened: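 Splice-correction reporter: EGFP cDNA split by beta-globin intron 2 bearing the 705 mutation, stably in HeLa. Compound incubation 2 days, 37C; fluorescent objects 5-250 µm summed per well.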
# [8] = qHTS Assay for Identification of Small Molecule Antagonists for Thrombopoietin (TPO) Signaling Pathway (AID 918); details: TPO-dependent cell signaling reporter, antagonist mode; also: potency is read from the fitted curve at half-maximal effect; nearly all actives have a fitted effect of over 60% in size
# Procedure, shortened: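 Inhibitors of TPO signaling are sought by stimulating IL-3-starved murine Ba/F3 cells (human TPO receptor, Glycoprotein IIb-driven luciferase) with TPO at its EC50 of 26 pM alongside compound. After 24 hrs at 37 C, reporter luminescence is measured.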
# [9] = molecular target: Muscarinic acetylcholine receptor M1 (Rattus norvegicus) (UniProt P08482); experiment: qHTS Assay for Antagonists of Acetylcholine Muscarinic M1 Receptor: Kinetic Measurement of Intracellular Calcium Response (AID 943); also: potency is read from the fitted curve at half-maximal effect; nearly all actives have a fitted effect of over 75% in size
# Chain of Muscarinic acetylcholine receptor M1 (Rattus norvegicus) (P08482 whole entry, looked up): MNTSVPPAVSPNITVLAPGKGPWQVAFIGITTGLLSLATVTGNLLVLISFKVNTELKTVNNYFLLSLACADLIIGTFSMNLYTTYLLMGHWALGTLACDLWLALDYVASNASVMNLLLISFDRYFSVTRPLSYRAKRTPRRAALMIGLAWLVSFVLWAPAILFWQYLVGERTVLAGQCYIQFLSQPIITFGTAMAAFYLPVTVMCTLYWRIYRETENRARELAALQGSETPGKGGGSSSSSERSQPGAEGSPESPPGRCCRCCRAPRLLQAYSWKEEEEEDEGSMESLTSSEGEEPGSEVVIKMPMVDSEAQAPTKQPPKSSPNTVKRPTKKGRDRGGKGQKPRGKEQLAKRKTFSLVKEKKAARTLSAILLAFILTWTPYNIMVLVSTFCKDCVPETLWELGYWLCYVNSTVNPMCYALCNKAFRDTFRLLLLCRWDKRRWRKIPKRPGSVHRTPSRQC
# Procedure, shortened: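 Antagonism is measured as inhibition of the carbachol-evoked calcium rise in CHO cells transfected with rat M1. Cells are dye-loaded, exposed to compound for 10 min, then stimulated with 100 nM carbachol (EC80).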
# [10] = molecular target: Muscarinic acetylcholine receptor M1 (Rattus norvegicus) (UniProt P08482); experiment: qHTS Assay for Antagonists of Acetylcholine Muscarinic M1 Receptor: Measurement of IP-One Response (AID 944); also: potency is read from the fitted curve at half-maximal effect; nearly all actives have a fitted effect of over 75% in size
# Procedure, shortened: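 Antagonist mode with rat M1 receptor transfected into CHO cells. Compound is added first for 10 min, carbachol at its EC80 follows for 30 min, and lysis reagents then allow TR-FRET detection of accumulated IP1.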
# [11] = molecular target: Pyruvate kinase (Leishmania mexicana) (UniProt Q27686); experiment: qHTS Validation Assay for Inhibitors of Leishmania Mexicana Pyruvate Kinase (AID 945)
# Chain of Pyruvate kinase (Leishmania mexicana) (Q27686 2-499 E452W): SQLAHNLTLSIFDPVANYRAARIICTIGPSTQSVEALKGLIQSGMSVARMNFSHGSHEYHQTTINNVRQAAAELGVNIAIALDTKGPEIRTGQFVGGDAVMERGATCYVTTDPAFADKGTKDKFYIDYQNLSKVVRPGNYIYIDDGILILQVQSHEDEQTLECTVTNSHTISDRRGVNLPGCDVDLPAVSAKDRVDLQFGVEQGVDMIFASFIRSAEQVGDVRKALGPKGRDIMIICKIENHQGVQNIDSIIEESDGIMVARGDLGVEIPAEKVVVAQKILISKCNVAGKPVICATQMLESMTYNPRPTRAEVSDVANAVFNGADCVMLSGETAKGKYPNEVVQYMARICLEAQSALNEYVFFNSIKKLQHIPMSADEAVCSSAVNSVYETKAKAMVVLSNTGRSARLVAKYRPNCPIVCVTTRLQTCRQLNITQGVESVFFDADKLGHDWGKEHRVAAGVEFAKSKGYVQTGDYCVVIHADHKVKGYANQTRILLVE
# Procedure, shortened: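 The enzyme is a highly purified E451W mutant of LmPYK used at 0.2 nM. It converts 0.5 mM PEP and 0.1 mM ADP over 1 h at room temperature; product ATP is quantified by luciferase luminescence relative to DMSO controls.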
smiles,measurement,setting,value
O=C1OC(=O)[C@@H]2[C@@H]1[C@@H]1CC[C@H]2O1,Potency,[1],inactive
same,outcome,[2],inactive
CCC1=C(C[C@H]2NCCc3ccccc32)C[C@@H]2c3cc(OC)c(OC)cc3CCN2C1,Potency,[1],2.51 µM (active)
C=C(CO)[C@H]1Cc2c(ccc3c2O[C@H]2COc4cc(OC)c(OC)cc4[C@@H]2C3=O)O1,Potency,[3],5.01 µM (active)
O[C@@H]1[C@@H]2c3cc4c(cc3CN3CCC(=C[C@@H]1O)[C@H]23)OCO4,Potency,[1],3.98 µM (active)
COc1ccc2[nH]c(C(=O)c3ccccc3)cc2c1,Potency,[4],inactive
CC(C)(C)c1ccc(OC(=O)Nc2ccc(O)c(C(=O)O)c2)cc1,"activity change, negative = inhibition",[1],22.6% [at 11.4 µM]
N#CC(=C(/N)Sc1ccccc1N)/C(C#N)=C(/N)Sc1ccccc1N,Potency,[1],0.02 µM (active)
same,outcome,[5],inactive
same,outcome,[2],inactive
CC(C)c1cccc(O)c(=O)c1,Potency,[4],inactive
COC(=O)[C@H]1[C@@H](c2ccccc2)[C@@]2(c3ccccc3)Oc3ccccc3[C@@]1(O)[C@@H]2O,"activity change, positive = activation",[4],-40.9% [at 11.4 µM]
same,"activity change, negative = inhibition",[1],40.2% [at 11.4 µM]
COc1ccc2c(c1)CN([C@H](C)[C@@H]1CC[C@@H]3[C@H]4CC[C@H]5C[C@@H](O)CC[C@@]5(C)[C@H]4CC[C@]31C)CO2,Potency,[4],3.98 µM (active)
same,Potency,[1],3.16 µM (active)
CCCN1[C@@H]2C[C@@H](O)CC[C@@H]2C[C@H]1C(=O)OC,Potency,[4],inactive
O[C@@H](c1cc(-c2ccccc2)nc2c1ccc1ccccc12)[C@@H]1CCCCN1,Potency,[1],3.16 µM (active)
CC1(C)C(=O)C=C[C@]2(C)C1CC(=O)[C@]1(C)C2CC[C@@]2(C)C(c3ccoc3)OC(=O)C3O[C@@]321 (stereo partly specified),Potency,[4],inactive
CC(=O)[C@@H]1CC[C@@H]2[C@@H]3CCC4=CC(=O)CC[C@@]4(C)[C@H]3CC[C@]21C,Potency,[4],3.98 µM (active)
same,Potency,[3],7.94 µM (active)
CC(=O)[C@@H]1CC[C@@H]2[C@@H]3CC=C4C[C@H](OS(=O)(=O)O)CC[C@@]4(C)[C@H]3CC[C@]21C,Potency,[4],inactive
same,outcome,[5],inactive
same,outcome,[2],inactive
c1ccc2c(c1)-c1ccccc1C2N1CC2CCC(CC2)C1,Potency,[1],3.98 µM (active)
O=C1c2ccccc2-c2cc([N+](=O)[O-])c([N+](=O)[O-])cc21,"activity change, positive = activation",[4],-119% [at 11.4 µM]
same,Potency,[1],3.16 µM (active)
same,Potency,[3],0.398 µM (active)
CCN1CCC[C@@H](OC(=O)C(c2ccccc2)c2ccccc2)C1,Potency,[1],1.58 µM (active)
C[C@@H]1Cc2ccccc2N1NC(=O)c1ccc(Cl)c(S(N)=O)c1 (stereo partly specified),Potency,[4],inactive
CC(C)CCC[C@@H](C)[C@@H]1CC[C@@H]2[C@H]3CC[C@H]4C[C@@H](N)CC[C@@]4(C)[C@@H]3CC[C@]21C,"activity change, negative = inhibition",[1],11% [at 11.4 µM]
same,"activity, negative = inhibition",[3],61.6% [at 11.4 µM]
CN1[C@H](CC(=O)c2ccccc2)CCC[C@H]1C[C@@H](O)c1ccccc1,Potency,[1],0.01 µM (active)
C=C(Br)CN(C)CC(=C)Br,"activity, negative = inhibition",[3],46.7% [at 11.4 µM]
C=C(C)C1Cc2c(ccc3c2OC2COc4cc(OC)c(OC)cc4C2C3=O)O1 (stereo unspecified),Potency,[6],inactive
same,outcome,[7],inactive
CC1=C(O)C(=O)C=C2C1=CC=C1[C@]2(C)CC[C@@]2(C)C3C[C@](C)(C(=O)O)CC[C@@]3(C)CC[C@@]12C (stereo partly specified),Potency,[6],inactive
CC[C@@H]1CN2CCc3cc(OC)c(OC)cc3[C@H]2C[C@@H]1C[C@@H]1NCCc2cc(OC)c(OC)cc21,Potency,[8],0.0631 µM (active)
COc1ccc2c(c1)CCC1C2CC[C@]2(C)[C@H](NCCCCCCN3C(=O)C=CC3=O)CC[C@@H]12 (stereo partly specified),Potency,[8],2 µM (active)
CN(C)C1C(=O)C(C(N)=O)=C(O)[C@@]2(O)C(=O)C3=C(O)c4c(O)cccc4[C@](C)(O)C3C(O)C12 (stereo partly specified),outcome,[7],inactive
CC(=O)O[C@@H]1[C@H]([N+]2(C)CCCCC2)C[C@@H]2[C@@H]3CC[C@@H]4C[C@@H](OC(C)=O)[C@H]([N+]5(C)CCCCC5)C[C@@]4(C)[C@H]3CC[C@]21C,Potency,[9],8.91 µM (active)
same,Potency,[10],14.1 µM (active)
CC(C)[C@@H]1NC(=O)[C@H](CCCCN)NC(=O)[C@H](Cc2c[nH]c3ccccc23)NC(=O)[C@H](Cc2ccc(O)cc2)NC(=O)[C@H](C)N(C)C(=O)[C@H](Cc2ccccc2)NC1=O,Potency,[11],inactive
CN(C)[C@@H]1C(=O)C(C(N)=O)=C(O)[C@]2(O)C(=O)C3=C(O)c4c(O)ccc(Cl)c4[C@H](O)[C@H]3C[C@@H]12,outcome,[5],inactive
same,outcome,[2],inactive
CN[C@]1(C)[C@@H]2CC[C@@H](C2)C1(C)C,outcome,[5],inactive
same,outcome,[2],inactive
C=CCc1ccccc1OC[C@H](O)CNC(C)C,outcome,[5],inactive
same,outcome,[2],inactive
CC(C)(C)NC[C@H](O)c1cc(O)cc(O)c1,outcome,[5],inactive
same,outcome,[2],inactive
C#CCN1C(C)=C(C(=O)OC)[C@@H](c2cccc([N+](=O)[O-])c2)C(C(=O)OCC)=C1C,outcome,[5],inactive
same,outcome,[2],inactive
COCCOC(=O)C1=C(C)NC(C)=C(C(=O)OC(C)C)[C@@H]1c1cccc([N+](=O)[O-])c1,outcome,[5],inactive
same,outcome,[2],inactive
NC[C@@H]1O[C@@H](O[C@H]2[C@@H](O)[C@H](O[C@@H]3[C@H](O)[C@H](N)C[C@H](N)[C@H]3O[C@@H]3O[C@@H](CO)[C@H](O)[C@H](O)[C@@H]3N)O[C@H]2CO)[C@H](N)[C@H](O)[C@@H]1O,outcome,[5],inactive
same,outcome,[2],inactive
